Compounds with a hit are over-represented: about 15% of the library has one in this group of screens.
DT40 TDP1 no CPT: qHTS for Inhibitors of human tyrosyl-DNA phosphodiesterase 1 (TDP1): qHTS in cells in absence of CPT. actives 15% (n = 420,000). DT40 Tdp1-/- hTDP1 cells, no CPT, ATP luminescence, 48 h. Potency, µM (doses to about 46.2 µM), without a hit: top-dose activity change, negative = growth inhibition, actives largely listed as inhibitors; also: nearly all actives have a fitted effect of over 55% in size
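Camptothecin absent (DMSO only). Human TDP1-complemented DT40 knockout cells, 400 cells/well, 37 °C for minimum 48 hr; ATP measured via CellTiter-Glo, 30 min dark incubation, luminescence.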
TDP1 cell CPT: qHTS for Inhibitors of human tyrosyl-DNA phosphodiesterase 1 (TDP1): qHTS in cells in presence of CPT; chicken DT40 Tdp1-/-;hTDP1 cells + 20 nM CPT, ATP luminescence, 48 h; Potency, µM (series often up to 46.2 µM), for inactives: at the top dose activity change, negative = growth inhibition, most hits filed as inhibitors; actives 12% (n = 420,000); also: nearly all actives have a fitted effect of over 55% in size
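Cell growth measured by CellTiter-Glo luminescence after a minimum 48 h, 37 C compound exposure with 20 nM CPT in Tdp1-knockout DT40 cells stably expressing hTDP1, seeded 400/well; qHTS titration format.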
ALOX12 inh: Primary qHTS assay for inhibitors of human arachidonate 12S-lipoxygenase (ALOX12): Round 2. Polyunsaturated fatty acid lipoxygenase ALOX12 (Homo sapiens), P18054. purified 12hLO, xylenol orange hydroperoxide absorbance. Potency, µM (titrated, usually from 108 µM), without a hit: top-dose activity change, negative = inhibition, actives largely listed as inhibitors. actives 1.1% (n = 580,000). AID 1671190, 2021
Target sequence (P18054 whole entry, looked up): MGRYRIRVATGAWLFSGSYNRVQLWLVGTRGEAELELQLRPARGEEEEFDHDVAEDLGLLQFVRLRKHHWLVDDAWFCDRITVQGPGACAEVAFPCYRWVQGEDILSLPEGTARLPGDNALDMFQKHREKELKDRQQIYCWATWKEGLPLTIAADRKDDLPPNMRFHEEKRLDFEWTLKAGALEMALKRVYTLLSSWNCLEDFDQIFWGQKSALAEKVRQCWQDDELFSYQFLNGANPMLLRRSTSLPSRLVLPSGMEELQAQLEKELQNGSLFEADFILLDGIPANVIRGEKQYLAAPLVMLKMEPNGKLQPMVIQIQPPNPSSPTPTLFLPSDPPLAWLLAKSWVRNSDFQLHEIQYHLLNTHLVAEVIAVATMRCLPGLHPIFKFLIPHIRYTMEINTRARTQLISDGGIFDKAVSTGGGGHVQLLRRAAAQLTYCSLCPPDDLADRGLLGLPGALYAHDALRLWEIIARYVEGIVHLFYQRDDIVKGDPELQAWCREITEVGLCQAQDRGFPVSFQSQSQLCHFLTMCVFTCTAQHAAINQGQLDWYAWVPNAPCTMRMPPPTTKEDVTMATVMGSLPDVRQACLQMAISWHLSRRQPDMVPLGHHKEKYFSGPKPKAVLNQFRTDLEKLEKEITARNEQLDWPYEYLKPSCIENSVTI
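Purified human 12hLO at 150 nM in 25 mM Hepes, 0.01% Triton X-100, pH 7.0, preincubated 15 min at room temperature with compound. Reaction started with 40 uM arachidonic acid, 30 min at room temperature. Hydroperoxide measured by Fe-xylenol orange, 573/405 nm absorbance ratio.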
Gal4-VP16 FLuc: VP16 counterscreen qHTS for inhibitors of ROR gamma transcriptional activity | Drosophila S2 Gal4-VP16 UAS-luciferase, luminescence, 20 h | Potency, µM (doses to about 53.6 µM), inactives show at the highest dose activity, negative = inhibition, hits mostly inhibitors | actives 3.5% (n = 310,000) | AID 2546, 2010;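 also: Gal4-VP16 expression switched on by copper sulfate through the metallothionein promoter; nearly all actives have a fitted effect of over 50% in size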
RORgamma inh: qHTS for inhibitors of ROR gamma transcriptional activity; Potency, µM (highest dose often 53.6 µM), for inactives: at the top dose activity change, negative = inhibition, actives largely listed as inhibitors; Drosophila S2 Gal4-RORgamma UAS-luciferase reporter, 20 h; actives 5.4% (n = 310,000); also: nearly all actives have a fitted effect of over 60% in size
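Stably transfected Drosophila Schneider cells are the test system, with ROR gamma fused to Gal4 and luciferase under UAS control; luminescence is read after 20 hr of 700 uM copper sulfate induction at ambient temperature.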
ELG1 repair inh: qHTS screen for small molecules that inhibit ELG1-dependent DNA repair in human embryonic kidney (HEK293T) cells expressing luciferase-tagged ELG1; HEK293T ELG1-luciferase reporter, luminescence, 16 h; DNA damage induced by 5-fluorouridine; actives 2.3% (n = 330,000); Potency, µM (series often up to 46.1 µM), without a hit: top-dose activity change, negative = inhibition, hits mostly inhibitors; also: nearly all actives have a fitted effect of over 55% in size
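Quantitative HTS, concentration-response format. 2,000 cells/well co-treated with 5-fluorouridine and compound, 16 hr in 5% CO2 at 37 °C; ONE-Glo luminescence read after 30 min.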
* hit, by the source's call; u = inconclusive; x = no result shown; [ ] = another dose, or the depositor's remark. Calls follow the shape of the dose curve; as a rule, active = well fitted curve in the direction sought with a large enough effect; inconclusive = small, poorly fitted or top-dose-only effect, or another doubt; inactive = no such curve, though single readings can be large; an effect the other way counts as inactive or inconclusive. % is scaled to controls: 0 for no effect and ±100 for the full control effect; potency is read from the fitted curve at half-maximal effect.

SMILES	DT40 TDP1 no CPT	TDP1 cell CPT	ALOX12 inh	Gal4-VP16 FLuc	RORgamma inh	ELG1 repair inh
CC1CC(c2ccccc2)NS(=O)(=O)O1 (configuration not stated)	-9%	-22%	1%	1%	0%	8%
O=C(/C=C/c1cccc([N+](=O)[O-])c1)NCCSCc1ccccc1Cl	-30%	-8%	-28%	3%	40%	-18%
O=S(=O)(NCc1ccncc1)c1ccc(Br)s1	2.6µM*	1.8µM*	2%	1.8µM*	-39%	u
Cc1ccn2c(-c3n[nH]c(=S)n3C)c(C)nc2c1	4%	4%	45µM*	-7%	-35%	-6%
Cc1cccn2c(CC(=O)N3CCC4(CC3)c3nc[nH]c3CCN4C)cnc12	x	x	16%	x	x	x
Cc1cccc(Cn2nc(-c3ccc(C)c(S(=O)(=O)N4CCCC4)c3)ccc2=O)c1	x	x	-26%	x	x	x
CO[C@H]1C(=O)N(C2CCN(S(=O)(=O)c3cccs3)CC2)[C@H]1c1ccncc1	x	x	7%	x	x	x
O=C(Nc1nc(-c2ccccn2)cs1)c1ccc(Br)s1	0.65µM*	1µM*	3%	1.3µM*	1.3µM*	-3%
O=C(Nc1cnn(Cc2ccc(F)cc2)c1)c1noc2c1CCCC2	u	-6%	8%	24%[10 µM]	u	0.41µM*
O=C(NCc1cccs1)c1ccc2nccn2c1	x	x	24%[176 µM]	x	x	x
O=C(c1cccc(F)c1)N1CCC2(CC1)CN(c1ccccn1)C2	u	15µM*	-10%[57.4 µM]	7%	3%	x
O=C1CC(N2CCC(c3nc4ccccc4[nH]3)CC2)C(=O)N1c1ccccc1F (configuration not stated)	u	26µM*	-18%	0%	-6%	9%
CCCOc1ccc(N2C(=O)CC(SC(=NC)Nc3ccc(F)cc3)C2=O)cc1 (configuration not stated)	u	-20%	-23%	-12%	-2%	-10%
CCOC(=O)[C@]12CCC=C1N(Cc1ccco1)C(=O)[C@H](CC(=O)NCCCCc1ccccc1)C2	u	u	0%	x	x	x
O=C(Nc1cccc(-c2nc3ccccc3s2)c1)c1cc(=O)c2ccccc2o1	2.1µM*	u	-5%	-14%	24%	9.2µM*
C[C@H]1[C@@H]2[C@@H](O)C([C@H](C)C(=O)NC(C)(C)C)CC[C@@]2(C)CC[C@@H]1NC(=O)c1cccc(F)c1 (some centres not stated)	x	x	3%	x	x	x
CCCc1cc(=O)n2[nH]c(C)c(-c3ccccc3OC)c2n1	-24%	-19%	2%	x	x	x
CC(C)(C)c1nc(NCCN2CCOCC2)c2nnn(Cc3ccccc3Cl)c2n1	10µM*	10µM*	-6%	u	-43%	3%
CCOC(=O)N1CCN(S(=O)(=O)c2ccc(C(=O)NNc3nc4c(C)cccc4s3)cc2)CC1	16µM*	16µM*	u	5µM*	10µM*	u
CCCS(=O)(=O)N1CCC(C(=O)NCCCN2CCC(Cc3ccccc3)CC2)CC1	-11%	-12%	-16%	-6%	-22%	9%
COc1cc2ccccc2cc1C(=O)Nc1ccc(Br)cn1	-8%	u	0%	-16%	-36%	u
CCOC(=O)C1=C(OCc2ccc(Cl)cc2)C2C=C(C)C=CC2N=C1 (configuration not stated)	-21%	-12%	u	5%	1%	16µM*
CC(C)c1ccc(CNC(=O)C(=O)Nc2nccs2)cc1	0%	-7%	-1%	21%[10 µM]	-36%	-2%
CCOC(=O)C(Cc1ccc(NC(=O)/C(=C\c2ccccc2)NC(=O)c2ccccc2)cc1)N1C(=O)c2ccccc2C1=O (configuration not stated)	8.2µM*	10µM*	-21%	-4%	11%[10 µM]	2%
Oc1ccc(-c2csc(Nc3cccc4ccccc34)n2)cc1O	8.2µM*	0.92µM*	13µM*	u	u	11%
SMILES	DT40 TDP1 no CPT	TDP1 cell CPT	ALOX12 inh	Gal4-VP16 FLuc	RORgamma inh	ELG1 repair inh
C=C1C(=O)[C@@]23[C@H](O)C[C@@H]4C(C)(C)CC[C@H](O)[C@]4(C)[C@@H]2C[C@H](O)[C@@H]1[C@H]3O	u	3.3µM*	17%	3.2µM*	2.5µM*	16µM*
CC1=C(C(=O)Nc2ccc(C)cc2C)C(c2cccs2)n2nc(SCc3ccccc3Cl)nc2N1 (configuration not stated)	6.5µM*	10µM*	u	x	x	x
Nn1c(SCC(=O)N2CCCCCC2)nnc1-c1cccs1	x	x	0%	x	x	x
Cc1cc(C)c(S(=O)(=O)Nc2nnc(C)s2)c(C)c1	18µM*	15µM*	-11%	0%	7%	8%
O=C(C1CC1)N1CC[C@H]2COC(=O)N2c2ccccc2C1	x	x	-4%[176 µM]	x	x	x
O=C(CSc1ncn(-c2ccccc2)n1)Nc1nc2c(s1)CCCC2	u	u	13%	-6%	-26%	u
Cc1n[nH]c(=S)n1Cc1ccccc1	21%	0%	0%	9%	-40%	21%
CCOc1ccc(N(CC(=O)Nc2cccc(Cl)c2)S(=O)(=O)c2c(C)noc2C)cc1	12µM*	13µM*	-5%	13µM*	16µM*	u
CN1CCC(Cc2ccc(C(=O)NCC3CCCCC3)cc2)CC1	x	x	4%	x	x	x
O=c1oc2ccccc2c(NCc2ccccc2)c1NS(=O)(=O)c1ccc(F)c(F)c1	x	x	-22%	x	x	x
O=C(CCc1ccccc1)N1CCC(N2CC3CC(C2)[C@H]2CCCC(=O)N2C3)CC1 (some centres not stated)	x	x	22%	x	x	x
O=C(C=Cc1ccccc1)c1c[nH]c2ccccc2c1=O	6.5µM*	6.5µM*	-10%	x	x	x
COc1ccccc1CNC(=O)c1cnn2c(C)c(Cc3ccc(F)cc3)c(C)nc12	6.5µM*	5.8µM*	-20%	x	x	x
Cc1cccc(-c2ccc(-c3cc(=O)oc4cc(C)cc(C)c34)cc2)c1	x	x	x	1%	17%	x
COc1cc(OC)c2c(-c3cccc(-c4ccc(C(F)(F)F)cc4)c3)cc(=O)oc2c1	2.6µM*	4.6µM*	u	-9%	24%	-19%
CCc1ccc(/C=N/NC(=O)c2cc(-c3ccccc3OC)nc3ccccc23)s1	12µM*	4.1µM*	0%	4.5µM*	4µM*	18µM*

Assay outcomes deposited in PubChem by National Center for Advancing Translational Sciences (NCATS).
